RGS7-Gao reg: regulators of human RGS7-Galphao interaction. Multiplexed bead flow cytometry, RGS7-Galphao binding; actives lie on both sides. 220,000 tested, 0.35% active. P09471. binding response (% of control), % at 10 µM; in the data active means binding response below about 49% or above about 150%; inconclusive means no clear call, values can overlap the other calls; inactive means in between;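 further: fluorescent Galphao held in activated GDP-AlF4 state binding bead-coupled RGS7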
RGS4-Gao reg: human RGS4-Galphao interaction regulation | binding response (% of control), % at 10 µM | 220,000 tested, 0.33% active | Multiplexed bead flow cytometry, RGS4-Galphao binding; actives lie on both sides | P09471; in the data active means binding response below about 49% or above about 150%; inactive means in between;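 further: fluorescent Galphao activated with aluminum fluoride binding bead-coupled RGS4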
GSH bead fluor: GSH bead compound fluorescence profile; fluorescence (KMESF) at 10 µM; GSH beads flow cytometry, compound fluorescence 488/530 nm; stronger effect = higher value; 190,000 tested, 0.25% active; AID 1776; in the data active means fluorescence above about 89;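 further: glutathione beads carrying GST-tagged Bcl family fusion proteins plus one bare bead set; values are compound well signal with DMSO vehicle wells as background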
RGS8-Gao: human RGS8-Galphao interaction regulation | response (percent of control binding), % at 10 µM | 220,000 tested, 0.34% active | multiplexed bead flow cytometry, RGS8-Galphao binding; actives lie on both sides; in the data active means response below about 60% or above about 140%; inactive means in between;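 further: Galphao activated as the GDP aluminium fluoride complex binding bead-coupled RGS8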
RGS16-Gao HTS: regulators of human RGS16-Galphao interaction; O15492+P09471; bead-based flow cytometry RGS16-Galphao binding, fluorescence; actives lie on both sides; binding response (% of control), % at 10 µM; 220,000 tested, 0.38% active; AID 1441; call rule not given here;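 further: Galphao activated by GDP with aluminum fluoride before binding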
Target sequence (O15492 whole entry, looked up): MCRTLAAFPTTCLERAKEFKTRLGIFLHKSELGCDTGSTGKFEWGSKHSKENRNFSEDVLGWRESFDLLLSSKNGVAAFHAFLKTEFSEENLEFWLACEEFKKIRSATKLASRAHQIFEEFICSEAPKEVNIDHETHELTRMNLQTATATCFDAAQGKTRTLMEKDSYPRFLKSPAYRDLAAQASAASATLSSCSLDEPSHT
Target sequence (P09471 whole entry, looked up): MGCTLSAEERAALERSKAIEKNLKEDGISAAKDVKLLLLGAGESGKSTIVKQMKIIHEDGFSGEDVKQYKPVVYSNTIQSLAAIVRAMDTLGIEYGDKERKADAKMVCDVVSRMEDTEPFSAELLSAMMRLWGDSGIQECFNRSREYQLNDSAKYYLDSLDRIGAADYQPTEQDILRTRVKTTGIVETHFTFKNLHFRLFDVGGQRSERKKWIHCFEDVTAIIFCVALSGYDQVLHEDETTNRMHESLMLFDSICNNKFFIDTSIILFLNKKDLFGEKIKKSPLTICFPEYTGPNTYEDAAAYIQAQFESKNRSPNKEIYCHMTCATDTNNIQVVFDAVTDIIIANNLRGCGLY
Avidin fluor: compound fluoresces at 488/530 nm on avidin beads. AID 1775. 220,000 tested, 0.38% active. fluorescence (KMESF) at 10 µM. compound fluorescence 488/530 nm, flow cytometry; stronger effect = higher value; in the data active means fluorescence above about 47
* marks the source's active call; other numbers are inactive results; ? = inconclusive; / = no result shown; [ ] = dose if it differs, or a comment. Most compounds without a hit are left out; they make up all but 1.2% or so of the library.

SMILES	RGS7-Gao reg	RGS4-Gao reg	GSH bead fluor	RGS8-Gao	RGS16-Gao HTS	Avidin fluor
O=C(CCl)Nc1cc(S(=O)(=O)N2CCOCC2)ccc1N1CCOCC1	?	96	12	96	96	11
CC(=O)Nc1ccc(NC(=O)c2cccc3c2-c2ccccc2C3=O)cc1	140	109	8	107	115	99*
O=C(Cn1c(-c2cscn2)nc2ccccc21)Nc1ccccc1F	112	103	14	104	118	50*
CCCCNC(=O)COC(=O)CCC(=O)c1ccc(F)cc1	103	103	266*	101	104	8
Cc1nnc(-c2cnn(C)c2N)n1CCCN1CCOCC1	?	100	11	102	102	11
O=C1N=C(N2CCOCC2)S/C1=C/c1cc2c(cc1[N+](=O)[O-])OCO2	?	105	/	102	103	6
Cn1ncc(Cl)c1C(=O)Nc1sc2c(c1C(N)=O)CCC2	88	90	99*	103	95	6
Cc1ccc(C(=O)Nc2ccc(S(=O)(=O)N3CCc4ccccc43)cc2)o1	97	98	11	97	95	8
CSc1nc2ccc(S(=O)(=O)N3CCOCC3)cc2s1	101	103	30	102	99	11
Cc1cc(C)nc(/N=C(\NC(=O)C(C)(C)C)Nc2ccc(F)cc2)n1	?	106	/	104	102	3
O=C(NCc1ccccn1)c1ccco1	101	100	8	102	104	22
CN(C)C(=O)NC(NC(=S)Nc1ccccc1)C(Cl)(Cl)Cl (configuration not stated)	85	95	12	91	97	8
O=C(CSc1nnc(-c2ccco2)o1)NC(=O)C1COc2ccccc2O1 (configuration not stated)	77	70	245*	71	6	3
O=C1CSc2ccc(C(=O)NCC(c3ccco3)N3CCCCC3)cc2N1 (configuration not stated)	113	94	71	84	77	50*
Cc1ccc(Nc2c3c(nc4ncnn24)CCC3)cc1	142	105	37	98	101	82*
O=C(O)CN1CCCCC1	97	99	13	99	100	11
COC(=O)C1=C(C)OC(N)=C(C#N)C1c1ccsc1 (configuration not stated)	110	117	89*	106	117	8
N#Cc1ccccc1Sc1ccccc1N	14*	20*	25	12*	0.4*	-2
Cc1[nH]n(-c2nc(-c3ccc(Cl)cc3)cs2)c(=O)c1N=Nc1ccc(O)cc1	101	95	13	95	98	11
Cn1c(=O)n(Cc2ccc(Cl)cc2)c(=O)c2c1nc1n2CCN1Cc1ccco1	100	101	3	99	104	8
CCNS(=O)(=O)c1cc(OC)c(Cl)cc1OC	105	105	10	107	107	8
O=C(Nc1ccccc1N(C(=O)c1ccco1)S(=O)(=O)c1cccs1)c1ccco1	99	99	275*	101	102	6
COc1cc(S(=O)(=O)N(Cc2ccccc2)CC2CCCO2)ccc1-n1cnnn1 (configuration not stated)	102	95	27	86	48	5
COCCn1c(SCC(=O)NC(=O)NC(C)C)nc2ccccc21	102	100	17	100	100	51*
CCOC(=O)Nc1cc(C)ccc1OC	142	102	27	94	92	51*
SMILES	RGS7-Gao reg	RGS4-Gao reg	GSH bead fluor	RGS8-Gao	RGS16-Gao HTS	Avidin fluor
COC(=O)C(C(=O)OC)c1ccccc1[N+](=O)[O-]	100	102	272*	100	102	7
Cc1ccc(NC2=C/C(=N/S(=O)(=O)c3cccs3)c3ccccc3C2=O)cc1C	99	100	14	100	96	3
CCCCN(CC)Cc1ccc(CNC(=O)Nc2ccc(OCC)cc2)o1	133	113	34	101	106	87*
Cc1cccc(C)c1NC(=O)COc1cccc(/C=N/NC(=O)C(=O)NCc2ccccc2)c1	113	104	18	100	102	57*
CCOC(=O)c1oc2nc(CC(C)C)c3c(c2c1N)CCCC3	?	111	/	107	111	3
CC(=O)c1ccc(NC(=O)C2CC(=O)N(C(C)C)C2)cc1 (configuration not stated)	100	99	9	100	101	10
Cc1cc(C)c2[nH]c(=O)c(CN(Cc3cccnc3)C(=S)NCCCN(C)C)cc2c1	87	92	25	93	93	10
CSCCC(NS(=O)(=O)c1ccc(F)cc1)C(=O)NCc1ccc(S(N)(=O)=O)cc1 (configuration not stated)	?	100	/	100	104	/
COC(=O)c1ccc(OC(=O)c2ccccn2)cc1	102	100	269*	99	101	7
CC(C)(C)OC(=O)N[C@@H](Cc1ccccc1)c1nnc(S(=O)(=O)Cc2ccccc2)o1	101	98	9	94	93	8
Cc1cc(=O)[nH]c(N/N=C/c2ccc(OC(=O)c3ccco3)cc2)n1	98	94	5	98	95	3
CCn1c(Cc2ccccc2)nnc1SCC(=O)Nc1ccc2c(c1)OCO2	102	101	45	100	101	9
O=C(c1c[nH]c2ccc(S(=O)(=O)N3CCC4(CC3)OCCO4)cc2c1=O)N1CCOCC1	103	100	12	101	99	51*
COc1cccc(OC)c1C(=O)Nc1nc2ccc([N+](=O)[O-])cc2s1	95	98	10	100	102	11
CCCC(=O)Nc1ccc2oc(-c3ccc(OC)c(Br)c3)nc2c1	109	103	24	99	101	54*
Clc1ccc(/C=N/Nc2nn[nH]n2)cc1	99	99	144*	101	95	7
O=C(CSc1nc(-c2ccco2)cc(C(F)(F)F)n1)Nc1cccnc1	124	98	62	105	108	59*
O=C(Nc1ccc(-n2cccc2)cc1)C1CC1	99	101	13	98	99	12
O=c1c2c(C(F)(F)F)cc(C(F)(F)F)nc2[nH]n1-c1ccccc1	102	106	89*	99	97	5
CCOc1ccc2[nH]c(=O)c(C(c3nnnn3C3CCCCC3)N3CCN(CC)CC3)cc2c1 (configuration not stated)	132	146	54	114	172	76*
O=C(Nc1ccc(Cl)c(C(F)(F)F)c1)N1CCCC(O)C1 (configuration not stated)	112	94	14	96	101	66*
COc1cc(-c2nc3ccccn3c2/N=C/c2cc(OC)c(O)cc2Cl)ccc1O	96	98	18	97	99	5
O=C1CCCc2ccccc2N1Cc1ccc(Cl)cc1Cl	113	99	20	100	95	68*
COc1ccc(N(C(=O)Cn2nnc3ccccc32)C(C(=O)NCc2ccco2)c2ccc(C)o2)cc1 (configuration not stated)	102	99	252*	100	85	6
C=CCn1c(=N)c(C#N)cc2c(=O)n3ccccc3nc21	99	104	104*	103	103	7
